This is part of a sample that, as a whole, favours compounds with a hit. Of some 83,000 tested, about 20% had one in any assay.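 Interpretation: 100, growth as untreated; towards 0, rising growth inhibition; 0, no net growth; 0 to -100, cell death. Compounds scoring below 10 were considered active.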 Active and inactive are the calls of the source.

The test system of the assay is IGROV1 ovarian. The assay can be described thus: NCI-60 one-dose screen, 48 h (100 = growth as untreated, 0 = no growth, -100 = all killed). To be noted: 10 µM unless noted.
As to `O=C(O)c1nn(-c2ccc(Cl)cc2)nc1N1CCCC1`, the growth was 93% (inactive). The value for `COCCNC(=O)Cc1cc(-c2ccc(Cl)cc2)n(-c2ccccc2)c1C` was 88.6% (inactive); that for `O=C(Nc1ccc(Oc2cccc(F)c2)c(Cl)c1)c1cnccn1` was 40.5% (inactive). The value for `CC(=O)[C@H]1CC[C@]2(C)[C@@H]1CC[C@@H]1[C@@]3(C)C/C(=C/c4cccnc4)C(=O)C(C)(C)[C@@H]3CC[C@]12C` was 93.4% (inactive); that for `C=C(C)Cn1c(SCC(=O)c2cccs2)nc2sc3c(c2c1=O)CCCC3` was 55.1% (inactive); that for `Cc1ccc(C(=O)Nc2ccc(CN3CCN(C)CC3)c(C(F)(F)F)c2)cc1C#Cc1cnc(N)c2ccccc12` was -37.6% (active). With `COc1cc(C2CC(c3cccc(Nc4ccncc4)c3)=Nc3c(N)ncnc3N2)cc(OC)c1OC` (centres undefined) the figure was 95.8% (inactive); with `CO[C@]12C=C/C(=C(/C(=O)OCc3cccnc3)C(=O)CCCCCCCC[C@]3(OC)C=C/C(=C(/C(=O)OCc4cccnc4)C(=O)CCCCCCCC1)O3)O2`, -66.7% (active); with `CCOC(=O)CSc1nc2sc3c(c2c(=O)n1-c1ccccc1)CCCCC3`, 106% (inactive).

As for `CN1CCN(Cc2ccc(NC(=O)c3cncc(C#Cc4cnc(N)c5ccc(C#N)cc45)c3)cc2C(F)(F)F)CC1`, the growth is -64.1% (active).

As for `CCOC(=O)C1=C(c2ccccc2)N=C2SC=C(c3cccc([N+](=O)[O-])c3)N2C1c1ccc(O)cc1` (centres undefined), the growth was 95.5% (inactive). With `CCn1c2ccccc2c2cc(C(O)c3cccc4ncccc34)ccc21` (centres undefined) the figure was 19.1% (inactive).

On to `Cc1c(Cl)cccc1NC(=O)c1sc2nc3c(cc2c1N)CCCC3`, for which the growth was 57.2% (inactive). The value for `O=C(/C=C/c1ccco1)Nc1ncc(Cc2ccc(F)cc2)s1` was 27.2% (inactive); that for `COc1nc2ccccc2cc1/C=[N+](\[O-])c1ccccc1` was 86.7% (inactive). With `COc1ccc(-c2ccc(-c3ccc(C(=N)N)o3)o2)cc1` the figure was 57.1% (inactive); with `C=C(C[n+]1ccccc1)[C@@H]1CC[C@]2(C(=O)OC)CC[C@]3(C)[C@H](CC[C@@H]4[C@@]5(C)CCC(=O)C(C)(C)[C@@H]5CC[C@]43C)[C@@H]12`, 64.2% (inactive). Take `COc1cccc(C(=O)Nc2cccc(NC(=O)c3ccccn3)c2)c1`: the growth is 101% (inactive). With `N#CC1=C(N)Oc2c(ccc3cccnc23)C1c1ccccc1` (centres undefined) the figure was 42.4% (inactive); with `COc1ccc(C2=NN(C=O)C(c3ccc(Oc4nc5c(c(=O)n(C)c(=O)n5C)n4C)c(OC)c3)C2)cc1` (centres undefined), 87.7% (inactive). With `Cn1cc(-c2csc(-c3cn(C)c4ccc(F)cc34)n2)c2cnccc21` the figure was -24.7% (active). With `C=C(C)[C@@H]1CC[C@]2(C(=O)NC(C)=O)CC[C@]3(C)[C@H](CC[C@@H]4[C@@]5(C)CCCNC(C)(C)[C@@H]5CC[C@]43C)[C@@H]12`, the growth is 20.4% (inactive). With `COc1cccc(CNc2nnc(C)c(C)n2)c1O` the figure was 107% (inactive). In the case of `O=C(/C=C/c1ccc(Cl)cc1)c1ccc(-n2cc(CN3CCN(c4cc5c(cc4F)c(=O)c(C(=O)O)cn5C4CC4)CC3)nn2)cc1`, the growth was 59% (inactive). With `COc1cccc2cc(N(C)c3nc(C)nc4c3CCC4)ccc12` the figure was 24.2% (inactive); with `O=C(O)CCCN1C(=O)CSC1=S`, 103% (inactive). With `Cc1c2cnccc2c(C)c2c1c1cc(C(=O)O)ccc1n2C` the figure was 0.419% (active); with `C=C1C(=O)O[C@H]2[C@H]1CC/C(CNC(=O)/C=C/c1cc(OC)c(OC)c(OC)c1)=C\CC[C@@]1(C)O[C@@H]21`, 17.8% (inactive); with `Cc1nc2ccccc2c(/C=C/c2ccc(Br)cc2)c1C(=O)/C=C/c1ccccc1`, -7.6% (active).

As to `CC(=O)O[C@H]1C[C@@]2(C)[C@@H](C[C@@H](O)[C@H]3[C@@]4(C)CC[C@H](N5CCCC5)[C@@H](C)[C@@H]4CC[C@@]32C)/C1=C(\CCC=C(C)C)C(=O)O`, the growth was 105% (inactive). With `O=C(O)c1cc2ccccc2s1` the figure was 106% (inactive). With `CC(=O)OCCOc1cc(Cl)c(Cl)cc1Cl` the figure was 130% (inactive); with `CCN1CCN(c2nc(NNC(=O)c3ccc(OC)cc3)nc(N3CCN(C(c4ccccc4)c4ccccc4)CC3)n2)CC1`, 72.3% (inactive). The value for `Cc1cc(=O)oc2cc(Oc3nc(-c4ccccc4)cn4c(-c5ccccc5)cnc34)ccc12` was 83.7% (inactive); that for `CN(Cc1ccccc1)c1nc(Cl)c(C2CC(c3ccc(Cl)cc3)=NN2c2cc(Cl)cc(Cl)c2)s1` (centres undefined) was 102% (inactive); that for `COC(=O)c1c(C)nc(C)c2c1C(=O)C(Br)=C(NCCCCO)C2=O` was 52.9% (inactive).

Turning to `COc1cc(/C=C/c2cc(/C=C/c3ccc(O)c(OC)c3)n(C(=O)Nc3ccc(C)cc3C)n2)ccc1O`, the growth is -1.75% (active). With `Cc1cc2nc(C(Cl)Cl)nc(-c3ccccc3)n2n1` the figure was 71.4% (inactive); with `CN1C(=O)N(C)C2C1NN=c1s/c(=C\c3ccccc3F)c(=O)n12` (centres undefined), 20.8% (inactive).

(Values after PubChem BioAssay (NCI).)
